# Assay results from PubChem BioAssay (NCI).
# The panel holds about 83,000 compounds, 20% with a hit somewhere; the sample as a whole holds those more often.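 Negative percent growth values reflect cell death: -40 means 40% of the cells present at the start died, and -100 means all died.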 Values without a mark were called inactive. Activity calls are given as the source filed them. Rule for the calls: active = growth percent below 10; inactive = the rest.
# Legend:
# Assay in all cases: NCI-60 one-dose screen, 48 h (100 = growth as untreated, 0 = no growth, -100 = all killed)
# Conditions in all cases: 10 µM unless noted
# RPMI-8226 leukemia = tested on: RPMI-8226 leukemia
# OVCAR-8 ovarian = tested on: OVCAR-8 ovarian
# OVCAR-5 ovarian = tested on: OVCAR-5 ovarian
# OVCAR-4 ovarian = tested on: OVCAR-4 ovarian
# SK-OV-3 ovarian = tested on: SK-OV-3 ovarian
# IGROV1 ovarian = tested on: IGROV1 ovarian
# OVCAR-3 ovarian = tested on: OVCAR-3 ovarian
# HS 578T breast = tested on: HS 578T breast
# NCI/ADR-RES ovarian = tested on: NCI/ADR-RES ovarian
SMILES,growth (RPMI-8226 leukemia),growth (OVCAR-8 ovarian),growth (OVCAR-5 ovarian),growth (OVCAR-4 ovarian),growth (SK-OV-3 ovarian),growth (IGROV1 ovarian),growth (OVCAR-3 ovarian),growth (HS 578T breast),growth (NCI/ADR-RES ovarian)
Cc1ccc(S(=O)(=O)c2nc(-c3ccccc3)oc2S(C)(=O)=O)cc1,8.94% (active),54.7%,66%,80.5%,76.6%,65.6%,-86.8% (active),91.2%,85.1%
COc1ccc(-c2c(N)n[nH]c2-c2cc(OC)c(OC)c(OC)c2)cc1,27%,21.2%,37.5%,47.7%,15.4%,26.9%,-36.1% (active),,-20.2% (active)
COc1ccc(OC)c(C2OC(c3ccc4ccccc4c3O)=NN2C(C)=O)c1 (stereo not given),66.6%,81%,102%,75.5%,58%,75.8%,52.4%,71.7%,59.2%
O=S(=O)(NCCNc1nccc(-c2c(-c3cccc(O)c3)nc3sccn23)n1)c1ccc(F)cc1,76.2%,67.6%,107%,103%,85.9%,63.7%,86.8%,83%,97.9%
N#Cc1c(-c2ccccc2)cc(-c2ccccc2)n(CC(=O)NO)c1=O,23.2%,67.7%,69.3%,50.6%,107%,-61.4% (active),30%,,11.5%
CN(C)c1ncnc2c1ccn2C1OC(CO)C(O)C1O (stereo not given),83.7%,0.899% (active),39.5%,33.3%,33.7%,-0.957% (active),25.9%,,1.88% (active)
O=C(c1c[nH]c(=O)c(-c2ccccc2)c1)c1ccccc1O,95.2%,85.6%,88.5%,95.8%,83.6%,82.7%,98.4%,,82.4%
C=C(C)[C@@H]1C[C@@H]2Cc3cc(F)ccc3N1O2,65.2%,97.1%,93.8%,101%,104%,108%,112%,99%,99.6%
CN(C[C@H]1Cc2c(cccc2N2CCN(Cc3ccccn3)CC2)CN1)[C@H]1CCCc2cccnc21,64.5%,42.7%,71%,72.6%,51.2%,49.2%,64.9%,92.2%,28.1%
Cc1ccc2ccccc2c1C[n+]1ccccc1,80.9%,91.7%,116%,91.5%,100%,101%,102%,,104%
O=C(O)c1nc(-c2ccccc2)oc1N1CCOCC1,107%,98.4%,93.2%,108%,92.7%,98.2%,105%,,96.6%
O=C1/C(=C/c2ccc(Cl)cc2)CN(Cc2cn(CCNc3ccnc4cc(Cl)ccc34)nn2)C/C1=C\c1ccc(Cl)cc1,-22% (active),-59.5% (active),-94.9% (active),-4.44% (active),-95.5% (active),-75.7% (active),-100% (active),-19.8% (active),-26.6% (active)
COc1cc(-c2nn(-c3cccc(NC(=O)c4ccc(Cl)c(C(F)(F)F)c4)c3)cc2-c2ccncc2)ccc1Cl,25.4%,38.9%,91.3%,66%,64.3%,48.9%,19.5%,34.7%,13.4%
NC1N=C(SCC(=O)N2CCN(c3cc4c(cc3F)c(=O)c(C(=O)O)cn4C3CC3)CC2)NC(=O)/C1=C/c1ccc(Cl)cc1 (stereo not given),101%,102%,104%,99.5%,114%,104%,109%,,105%
COc1ccc(/C=C/c2c(C(C)=O)c(C)nc3ccccc23)cc1,60.2%,85.2%,77%,70.1%,80.8%,76.7%,97.6%,106%,86.6%
C=C[C@@H]1C[C@H](O)Cc2ccccc2N1,89.9%,103%,106%,113%,114%,124%,125%,104%,106%
COc1cc(/C(C#N)=C/c2ccc3c(c2OC)OCO3)cc2c1OCO2,32.3%,28.8%,42.7%,56.3%,16.2%,37.7%,-36% (active),0.131% (active),-7.38% (active)
COc1ccc(-c2cnoc2-c2ccc(OC)cc2O)cc1,49.6%,51.4%,64.1%,75.1%,30%,51.6%,-11.3% (active),-7.48% (active),-21% (active)
CCCCCCCCN(CCCCCCCC)CCCCCCNc1cc(OC)cc2cccnc12,52.3%,73.3%,92.4%,82.7%,102%,78.7%,,111%,80.2%
O=[N+]([O-])c1cccc(-c2nc3sccn3c2-c2ccnc(NCCCNS(=O)(=O)c3ccc(C(F)(F)F)cc3)n2)c1,-4.61% (active),22.3%,90.6%,15.2%,71.9%,25.6%,28.7%,63.3%,8.78% (active)
Oc1ccc(Cl)cc1-c1cc(-c2ccc(F)cc2)n[nH]1,28.2%,73.4%,83.6%,25.3%,74.8%,40%,49.8%,65.4%,66.4%
O=C(Nc1ccc2c(c1)OCCO2)C(=O)c1c[nH]c2ccccc12,21.6%,53.5%,45.2%,51.2%,12.8%,44.5%,-45.1% (active),13.1%,-30.3% (active)
CN(C)CC(C(=O)c1ccccc1)c1ccccc1 (stereo not given),-34.4% (active),9.37% (active),59.3%,,88.4%,48.6%,-92.6% (active),60.5%,17.1%
COC(=O)C1CCCN1C(=O)[C@@H]1CCCN1C(=O)[C@H](Cc1c[nH]c2ccccc12)NC(=S)Nc1cc(C(F)(F)F)cc(C(F)(F)F)c1 (stereo not given in full),36.6%,42.7%,,61.1%,87.4%,47.1%,57.2%,65.4%,52.6%
Cc1cc(C2(c3cc(C)c(O)cc3C)OS(=O)(=O)c3ccccc32)c(C)cc1O,92.4%,103%,111%,,101%,107%,107%,96.3%,110%
COP(=O)(OC)/C(=N\NS(=O)(=O)c1ccc(C)cc1)c1ccccc1,109%,106%,91%,,91.7%,,103%,123%,95.8%
Nc1cc2c([nH]c[n+]2CC#CCCl)c(SCC#CCCl)n1,-2.17% (active),0.0129% (active),-76.9% (active),,-21.7% (active),-57% (active),-21.1% (active),,-24.2% (active)
COc1ccc2c(c1)cn1c3ccc(OC)cc3[nH]c(=O)c21,-37.8% (active),-47.4% (active),21.3%,40.4%,22.5%,-54% (active),,,-2.47% (active)
